Reference: PubChem BioAssay AID588689 (Southern Research Specialized Biocontainment Screening …, 2011)
Several values for one entry are separate records, joined by “and”; a condition that tells them apart may be missing. Identical values can stand only once. Among all 340,000 compounds or so, about 1,000 (0.29%) were called active. No stated cut-off is given here; in the data, inconclusive means inhibition above about 29% without an active follow-up result; inactive means below that. These entries were drawn from the full list. Measured potencies and affinities stand elsewhere.

Molecular target: Genome polyprotein (Dengue virus type 2 (strain 16681-PDK53)) (UniProt P29991)
Test: flavivirus cap methylation enzyme inhibition – biochemical, confirmation dose response, primary screen (AID 588689)
Details: Dengue-2 NS5 methyltransferase capping enzyme assay, at 25 µM, stronger effect = higher value
[1] = measured here: pilot screen replicate inhibition

| Compound | inhibition | inhibition [1] [%] |
| --- | --- | --- |
| CC(OC(=O)C1CC1C)C(=O)Nc1ncc(Cl)cc1Cl (centres undefined) | -5.81% (inactive) |  |
| O=S(=O)(Nc1nc2ccccc2nc1NCc1ccco1)c1ccc(F)cc1 | 21.1% (inactive) |  |
| O=S(=O)(Nc1nc2ccccc2nc1NCc1ccco1)c1ccccc1 | 26.3% (inactive) |  |
| CCCNC(=O)NC(=O)c1cnccc1C(F)(F)F | 3.85% (inactive) |  |
| CC1=NOC(=O)/C1=C/c1ccc(O)cc1 | 33.3% (inactive) |  |
| CCN(CC)c1ccc(/C=C2/C(=O)ON=C2C)cc1 | -145% (inactive) |  |
| CC1=NOC(=O)/C1=C/c1ccc(O)c(Br)c1 | -9.14% (inactive) |  |
| CC1=NOC(=O)/C1=C/c1ccc(O)c(Cl)c1 | 6.53% (inactive) |  |
| CCc1nc(SCC(=O)NCCc2ccccc2)n[nH]1 | 0% (inactive) |  |
| CCCC(c1nnnn1C(C)(C)CC)N1CCN(C(=O)c2ccco2)CC1 (centres undefined) | 3.16% (inactive) |  |
| O=C(c1cccc(S(=O)(=O)Nc2ccc(Br)cc2)c1)N1CCCC1 | -8.06% (inactive) |  |
| COc1ccc(S(N)(=O)=O)cc1C(=O)NNC(=O)c1cccc(S(=O)(=O)N2CCOCC2)c1 | 3.75% (inactive) |  |
| Cc1ccc(C)c(S(=O)(=O)N2CCCC2CNC(=O)C(=O)NCc2ccco2)c1 (centres undefined) | 0% (inactive) |  |
| O=C(CN1CCC(c2nc3ccccc3s2)CC1)N1CCCCC1 | -11.7% (inactive) |  |
| O=C1C=CC(=O)N1c1ccccc1N1C(=O)C=CC1=O | 5.05% (inactive) |  |
| O=C1c2ccccc2C(=O)N1N(c1ccccc1)c1ccccc1 | 0% (inactive) |  |
| NC(=O)c1ccc(NCCCN2CCOCC2)c([N+](=O)[O-])c1 | -4.51% (inactive) |  |
| CC(=O)N1CCN(c2nc(N)c(C#N)c(CC#N)c2C#N)CC1 | -8.51% (inactive) |  |
| COc1ccc(S(=O)(=O)N2CCOCC2)cc1NC(=O)COC(=O)C1CC1C (centres undefined) | -7.51% (inactive) |  |
| CCCCc1nc2ccc(S(=O)(=O)O)cc2[nH]1 | -2.87% (inactive) |  |
| CC1=NN(c2ccccc2)C(=O)C1N=Nc1ccc(S(N)(=O)=O)cc1 (centres undefined) | -3.93% (inactive) |  |
| CCN(CC)CCNC(=O)Cn1c(=O)c2cccn2c2ccc(F)cc21 | -0.65% (inactive) |  |

| Compound | inhibition | inhibition [1] [%] |
| --- | --- | --- |
| O=C(CNC(=O)c1ccc(Br)o1)NNC(=O)COc1ccccc1Cl | 1.1% (inactive) |  |
| COc1ccc2c(c1)-c1nc(/N=C/c3ccccc3O)sc1CC2 | 29.6% (inactive) |  |
| COc1ccc2c(c1)-c1nc(/N=C/c3ccc(O)c(OC)c3)sc1CC2 | 27.5% (inactive) |  |
| Oc1c(CN2CCOCC2)cc(CN2CCOCC2)c(O)c1CN1CCOCC1 | 20.2% (inactive) |  |
| Oc1c(CN2CCOCC2)ccc(CN2CCOCC2)c1O | 25.3% (inactive) |  |
| C=CC(n1cncn1)C(O)(c1ccccc1)c1ccccc1 (centres undefined) | -1.2% (inactive) |  |
| CCc1ccc(S(=O)(=O)/N=C2\C=C(Nc3cccc(C(=O)O)c3)C(=O)c3ccccc32)cc1 | 5.86% (inactive) |  |
| COC(=O)c1ccccc1NC1=C/C(=N\S(=O)(=O)c2cccs2)c2ccccc2C1=O | 7.26% (inactive) and 0.39% (inactive) |  |
| CCc1ccc(S(=O)(=O)/N=C2\C=C(Nc3ccc(C(=O)O)cc3)C(=O)c3ccccc32)cc1 | 26.1% (inactive) |  |
| Cc1ccc(S(=O)(=O)/N=C2\C=C(Nc3cccc(C(=O)O)c3)C(=O)c3ccccc32)c(C)c1 | 13.2% (inactive) |  |
| O=C1C(Nc2ccccc2)=C/C(=N/S(=O)(=O)c2cccs2)c2ccccc21 | 0% (inactive) |  |
| Cc1ccc(S(=O)(=O)/N=C2\C=C(Nc3cccc(C(=O)O)c3)C(=O)c3ccccc32)cc1 | 9.52% (inactive) |  |
| O=C1C(Nc2ccc(O)cc2)=C/C(=N/S(=O)(=O)c2cccs2)c2ccccc21 | 22.4% (inactive) |  |
| Cc1ccc(NC2=C/C(=N/S(=O)(=O)c3cccs3)c3ccccc3C2=O)cc1C | 1.44% (inactive) |  |
| CCOC(=O)C1(CC2CCCCO2)CCN(Cc2c(C)cc(C)cc2-n2cccn2)CC1 (centres undefined) | -10.8% (inactive) |  |
| COc1ccc(S(=O)(=O)N2CCCCC2)cc1NC(=O)COC(=O)c1ccco1 | -2.61% (inactive) |  |
| O=C(Nc1ccc(F)cc1)OCCOc1ccc([N+](=O)[O-])cc1 | -1.94% (inactive) |  |
| CC(C)(C)OC(=O)COc1cc(F)ccc1[N+](=O)[O-] | -8.99% (inactive) |  |
| Cc1cc(NC(=O)C2C3C(=O)N(CCC(C)C)C(C(=O)NCc4ccccc4)C34C=CC2(C)O4)no1 (centres undefined) | -10.5% (inactive) |  |
| Cc1ccc(C(C)C)c(OCC(=O)NCC(c2cccs2)N2CCOCC2)c1 (centres undefined) | 0.74% (inactive) |  |
| Cc1ccc(-n2c(-c3ccc(Cl)cc3Cl)n[nH]c2=S)cc1 | -16.5% (inactive) | -6.44 |
| COc1ccc(NS(=O)(=O)c2csc(C(=O)N3CCCC3)c2)c(OC)c1 | -6.24% (inactive) |  |

| Compound | inhibition | inhibition [1] [%] |
| --- | --- | --- |
| O=C(COC(=O)Cc1n[nH]c(=O)c2ccccc12)NNC(=O)c1ccc(Br)cc1 | -4.04% (inactive) |  |
| CCC(=O)Nn1c(C)nnc1C | -2.7% (inactive) |  |
| Cc1ccc(S(=O)(=O)N2[C@@H](c3ccc(C(C)(C)C)cc3)C(C(=O)O)=CC[C@H]2c2ccc(Cl)c(Cl)c2)cc1 | 9.77% (inactive) |  |
| Cc1ccc(S(=O)(=O)N2[C@@H](c3ccc(Br)cc3)C(C(=O)O)=CC[C@H]2c2cccc(Cl)c2)cc1 | -1.32% (inactive) | 1.82 |
| Cc1ccc(S(=O)(=O)N2[C@@H](c3ccc(Cl)cc3)C(C(=O)O)=CC[C@H]2c2ccc(Cl)c(Cl)c2)cc1 | 27.3% (inactive) |  |
| Cc1ccc(S(=O)(=O)N2[C@@H](c3ccccc3)C(C(=O)O)=CC[C@H]2c2ccc(Cl)c(Cl)c2)cc1 | 10.4% (inactive) |  |
| CCc1ccc([C@@H]2CC=C(C(=O)O)[C@H](c3ccc(Br)cc3)N2S(=O)(=O)c2ccc(C)cc2)cc1 | 25.8% (inactive) | 10.7 |
| Cc1ccc([C@H]2C(C(=O)O)=C[C@@H](CC3CCCC3)N2S(=O)(=O)c2ccc(C)cc2)cc1 | 20.2% (inactive) |  |
| Cc1ccc([C@H]2C(C(=O)O)=CC[C@@H](c3ccc(C)cc3)N2S(=O)(=O)c2ccc(C)cc2)cc1 | 5.29% (inactive) | -0.615 |
| Cc1ccc(S(=O)(=O)N2[C@@H](c3ccc(Cl)cc3)C(C(=O)O)=C[C@H]2CC2CCCC2)cc1 | 19.2% (inactive) | 4.89 |
| O=C(N/N=C/c1cc(Br)c(Br)o1)c1cc2ccccc2o1 | -5.43% (inactive) |  |
| O=C1CCC[C@@H]2C[C@@]3(C[C@@H]4CCN1[C@H]24)Nc1cc(Cl)ccc1NC3=NCc1ccccc1 | -11.9% (inactive) |  |
| O=C(NCCCc1ccccc1)c1cccc(NC(=O)C2CCCCC2)c1 | -8.46% (inactive) |  |
| COc1ccc(C2=NN(C(=O)c3ccc(Cl)c([N+](=O)[O-])c3)C(c3ccccc3)C2)cc1 (centres undefined) | -4.55% (inactive) |  |
| Cc1ccc(NC(=S)NN2CCN(C)CC2)c(C)c1 | 3.57% (inactive) |  |
| Cn1c2cc(C#N)sc2c2cnn(Cc3ccc(F)cc3)c(=O)c21 | -9.27% (inactive) | -3.06 |
| Cc1ccccc1-c1cc(C(=O)NCc2cccc(C(F)(F)F)c2)n(CC2CC(c3cccnc3)=NO2)n1 (centres undefined) | 5.79% (inactive) |  |
| CCOc1ccccc1C=NNc1ccc([N+](=O)[O-])cn1 | -10.8% (inactive) |  |
| Cc1ccc(-c2cc(C(=O)N3CCC(C)CC3)c3ccccc3n2)cc1 | -0.67% (inactive) |  |
| COc1nnc(-c2ccccc2)s1 | -4.6% (inactive) |  |
| O=C(O)C1=CC[C@@H](c2ccc(Cl)cc2)N(S(=O)(=O)c2ccc(Cl)cc2)[C@H]1c1ccccc1 | 15.7% (inactive) |  |
| Cc1ccc(S(=O)(=O)N2[C@@H](c3ccc(Br)cc3)C(C(=O)O)=CC[C@H]2c2ccc(Cl)cc2)cc1 | 26.7% (inactive) |  |

| Compound | inhibition | inhibition [1] [%] |
| --- | --- | --- |
| CCCCC1CCC(C(=O)NCC(c2ccco2)N2CCOCC2)CC1 (centres undefined) | -3.1% (inactive) |  |
| CCCCn1c(=O)c(-c2ccccc2)c(O)c2ccccc21 | -4.09% (inactive) |  |
| CCCCCn1c(=O)c(C(=O)OCC)c(O)c2ccccc21 | -0.68% (inactive) |  |
| CCCCn1c(=O)c(C(=O)OCC)c(O)c2ccccc21 | 3.24% (inactive) |  |
| CCn1c(=O)c(-c2ccccc2)c(O)c2ccccc21 | 0% (inactive) |  |
| O=C1C(=Cc2ccncc2)CCCc2ccccc21 | -20.6% (inactive) |  |
| O=C(NC(=S)N1CCCCCC1)c1cccc([N+](=O)[O-])c1 | -2.29% (inactive) |  |
| O=C(Cn1cc(C(F)(F)F)ccc1=O)NCCc1ccc(Cl)cc1Cl | -0.73% (inactive) |  |
| Cc1ccc(/C=C/C(=O)C2C(=O)c3ccccc3C2=O)cc1 | 13.3% (inactive) |  |
| O=C(/C=C/c1ccccc1)C1C(=O)c2ccccc2C1=O | -1.46% (inactive) |  |
| Cc1ccc(C)c(N2CCN(C(=O)C3CCCN(S(=O)(=O)c4c(C)noc4C)C3)CC2)c1 (centres undefined) | -2.75% (inactive) |  |
| O=C(NCCC1=CCCCC1)c1ccc(Cl)c([N+](=O)[O-])c1 | 0% (inactive) |  |
| O=C(O)c1ccc(NCCC2=CCCCC2)c([N+](=O)[O-])c1 | 5.44% (inactive) |  |
| Nc1c(C(=O)N/N=C/c2ccccc2)cnn1-c1ccccc1 | 1.53% (inactive) |  |
| COc1cccc(NS(=O)(=O)c2ccc3c(c2)CC(=O)N3)c1 | -6.98% (inactive) |  |
| COC(=O)c1ccc(C2Nc3ccc(/C(C)=N/NC(=O)C(OC)c4ccccc4)cc3C3C=CCC32)cc1 (centres undefined) | -4.05% (inactive) |  |
| COc1ccc(NS(=O)(=O)c2ccc(NS(=O)(=O)c3cccc(C(=O)O)c3)cc2)cc1 | 0% (inactive) |  |
| CC(=O)c1ccc2c(c1)C1C=CCC1C(c1ccc(S(=O)(=O)N3CCOCC3)cc1)N2 (centres undefined) | 11.6% (inactive) |  |
| COc1ccc(C(=O)N/N=C(\C)c2ccc3c(c2)C2C=CCC2C(c2ccccc2)N3)cc1 (centres undefined) | 2.59% (inactive) |  |
| O=C(O)c1ccc2c(c1)C1C=CCC1C(c1cc3c(cc1Br)OCO3)N2 (centres undefined) | 6.19% (inactive) |  |
| O=C(O)c1ccc(NS(=O)(=O)c2ccc3c(c2)OCCCO3)cc1 | -0.76% (inactive) |  |
| COc1cccc(NS(=O)(=O)c2ccc3c(c2)NC(=O)CC(=O)N3)c1 | -10.6% (inactive) |  |
